For 40 molecules, viability and Potency results are on record in PubChem BioAssay (NCATS).

Each structure is given as a SMILES string. Records with an inconclusive call do not appear. Unmarked numbers belong to inactive results. The source made the active and inactive calls. The call rests on the fitted dose curve; in most records, active means well fitted cell-killing curve with a large enough effect; inconclusive means small, poorly fitted or top-dose-only effect, or effect the other way; inactive means no such curve, though single readings can be large or run the other way.
Potency means the concentration at half of the fitted maximal effect.

The nature of the experiment: Quantitative High-Throughput drug screen in 47 multiple myeloma cell lines against the NCATS MIPE library collection: SKMM1_PLB cell viability assay (AID 1919863). Further: nearly all actives have a fitted effect of over 35% in size. On viability: series mostly up to about 46 µM. Particulars: SKMM1 myeloma viability, CellTiter-Glo ATP, 48 h; viability: hits give low values. The source says:
PI: Beverly A. Mock Ph.D.
Laboratory of Cancer Biology and Genetics,
Center for Cancer Research, National Cancer Institute,
National Institute of Health, Bethesda, Maryland
Drug resistance and disease progression are common in multiple myeloma (MM) patients, underscoring the need for new therapeutic combinations. […] We hypothesized that effective combinations would reduce MYC expression and enhance p16 activity. […] These preclinical data identify potentially useful drug combinations for evaluation in drug-resistant MM and reveal potential mechanisms of combined drug sensitivity.
Described herein is the primary MIPE qHTS used to cherrypick compounds. Validated compounds were then further tested for potential synergistic activiy.
[1] Peat TJ, Gaikwad SM, Dubois W, Gyabaah-Kessie N, Zhang S, Gorjifard S, Phyo Z, Andres M, Hughitt VK, Simpson RM, Miller MA, Girvin AT, Taylor A, Williams D, D'Antonio N, Zhang Y, Rajagopalan A, Flietner E, Wilson K, Zhang X, Shinn P, Klumpp-Thomas C, McKnight C, Itkin Z, Chen L, Kazandijian D, Zhang J, Michalowski AM, Simmons JK, Keats J, Thomas CJ, Mock BA. Drug combinations identified by high-throughput screening promote cell cycle transition and upregulate Smad pathways in myeloma. Cancer Lett. 2023 Aug 1;568:216284. doi: 10.1016/j.canlet.2023.216284. Epub 2023 Jun 24. PMID: 37356470; PMCID: PMC10408729.
SEQUENCE No. (e.g., 1, 2, 3, etc.); […] (e.g., Cells, Incubation, Reagent, etc.); VALUE and DESCRIPTION.
1; Cells; 5 uL; white, solid bottom 1536-well Greiner assay plate.
2; Compounds; 23 nL; Kalypsis pin tool (Wako USA) equipped with a 1536-well pin head to transfer to the assay plates.
3; Incubation; 48 hours; 37C incubation.
4; Reagent;5uL; CellTiter Glo (Promega).
5; Detector; 425V; Luminescence; Viewlux PerkinElmer.
NOTES (numbers refer to Sequence numbers above)
1. The cell-based screening methods employed in this study were like those previously published. Briefly, the corresponding myeloma cell lines were screened in 1,536-well plates with 500 cells, 5-uL per well for inhibition of cell viability (assessed by measuring ATP levels with CellTiterGlo).
2. NCATS MIPE 4.0 library of approved and investigational drugs were added using the Kalypsis pin tool. Wells treated with DMSO only for 100% viability and media only for 0% viability were used as controls.
3. The assay plates were covered and incubated for 48 hours in a 37C, 5% CO2 incubator with controlled humidity.
4. After 48 hours, CellTilter-GloTM luminescent substrate mix (Promega) reagent was added to the assay plate and plates we incubated for 5 min at room temperature.
5. Signal was measured as median relative luminescence units on a ViewLux (PerkinElmer) multiplate reader.
[1] Heske CM, Davis MI, Baumgart JT, Wilson K, Gormally MV, Chen L, Zhang X, Ceribelli M, Duveau DY, Guha R, Ferrer M, Arnaldez FI, Ji J, Tran HL, Zhang Y, Mendoza A, Helman LJ, Thomas CJ. Matrix Screen Identifies Synergistic Combination of PARP Inhibitors and Nicotinamide Phosphoribosyltransferase (NAMPT) Inhibitors in Ewing Sarcoma. Clin Cancer Res. 2017 Dec 1;23(23):7301-7311. doi: 10.1158/1078-0432.CCR-17-1121. Epub 2017 Sep 12. PMID: 28899971; PMCID: PMC6636827.
On to `CC=C(C)C(=O)N[C@@H](c1ccccc1)[C@@H](O)C(=O)O[C@H]1C[C@@]2(O)[C@@H](OC(=O)c3ccccc3)[C@@H]3[C@]4(OC(C)=O)CO[C@@H]4C[C@H](O)[C@@]3(C)C(=O)[C@H](OC(C)=O)C(=C1C)C2(C)C`, for which the viability was 60.8%.
The same measure, in the same setting: then `COc1ccc2c(c1)[C@]13CCCCC1C(C2)N(C)CC3` (stereo not given in full), with 120%.
Consider `N#C[C@H](O[C@@H]1O[C@H](CO[C@@H]2O[C@H](CO)[C@H](O)[C@H](O)[C@H]2O)[C@H](O)[C@H](O)[C@H]1O)c1ccccc1`, for which the Potency was 20.9 µM (active).
The same measure, in the same setting: as for `CCNC(=O)C[C@@H]1N=C(c2ccc(Cl)cc2)c2cc(OC)ccc2-n2c(C)nnc21`, the figure is 0.469 µM (active); as for `C=CCON=C(C[C@H]1O[C@@H]2O[C@]3(C)CC[C@@H]4[C@H](C)CC[C@@H]([C@H]1C)[C@@]24OO3)[C@H]1O[C@@H]2O[C@]3(C)CC[C@H]4[C@H](C)CC[C@@H]([C@@H]1C)[C@@]24OO3`, 0.264 µM (active).
Regarding `C1=C2CCCN[C@H]2[C@@H]2C[C@H]1[C@@H]1CCCCN1C2`, the viability was 99.4%.
Take `O=C(Oc1ccc([N+](=O)[O-])cc1)N1CCC(C(O)(c2ccc3c(c2)OCO3)c2ccc3c(c2)OCO3)CC1`: the viability is 123%.
On to `CC[C@@H]1[C@@H](C)O[C@@](O)([C@@H](C)[C@H](O)[C@H](C)[C@H]2OC(=O)C=CC=C[C@@H](C)[C@@H]([C@@H](C)[C@@H](O)[C@H](C)[C@@]3(O)C[C@H](O[C@H]4C[C@H](O)[C@H](O)[C@H](C)O4)[C@H](CC)[C@@H](C)O3)OC(=O)C=CC=C[C@@H]2C)C[C@H]1O[C@H]1C[C@H](O)[C@H](O)[C@H](C)O1`, for which the Potency was 0.662 µM (active).
Take `C[C@@H]1[C@H](O)[C@@H](C)C=CC=CCCC=CC=CC=CC=C[C@H](O[C@H]2O[C@@H](C)[C@H](O)[C@@H](N)[C@@H]2O)CC2O[C@](O)(C[C@@H](O)[C@H](O)CC[C@@H](O)C[C@@H](O)C[C@@H](O)CC(=O)O[C@H]1C)C[C@H](O)[C@H]2C(=O)O`: the viability was 120%.
Same read-out and setting: as for `COc1cc2cc(c1Cl)N(C)C(=O)C[C@H](OC(=O)C(C)C)[C@]1(C)O[C@H]1[C@H](C)[C@@H]1C[C@@](O)(NC(=O)O1)[C@H](OC)C=CC=C(C)C2`, the figure is 50.1%.
The same measure, in the same setting: as for `COc1ccc(CC2NCCc3cc(OC)c(OC)cc32)cc1OC` (stereo not given), the figure is 129%; as for `COC1=C[C@@H]2[C@@H]3Cc4ccc(OC)c(O)c4[C@]2(CCN3C)CC1=O`, 132%.
For `CC(=O)O[C@@]12CO[C@H]1C[C@H](O)[C@@]1(C)C(=O)[C@H](O)C3=C(C)[C@@H](O)C[C@@](O)([C@@H](OC(=O)c4ccccc4)[C@@H]21)C3(C)C`, the Potency is 4.18 µM (active).
Take `CN[C@@H]1Cc2cccc3[nH]c(=O)n(c23)C1`: the viability was 93.2%.
In the case of `O=C(Nc1ccncc1)C(=O)c1cn(Cc2ccc(Cl)cc2)c2ccccc12`, the Potency was 0.418 µM (active).
Regarding `CN1[C@H]2CC(O)C[C@H]1[C@H]1O[C@H]12` (stereo not given in full), the Potency was 23.5 µM (active).
Same read-out and setting: then `C[C@@H]1CC[C@@]2(OC1)O[C@H]1C[C@H]3[C@@H]4CC=C5C[C@@H](O[C@@H]6O[C@H](CO)[C@@H](O[C@@H]7O[C@@H](C)[C@H](O)[C@@H](O)[C@@H]7O)[C@H](O)[C@@H]6O[C@@H]6O[C@@H](C)[C@H](O)[C@@H](O)[C@@H]6O)CC[C@]5(C)[C@@H]4CC[C@]3(C)[C@@H]1[C@H]2C`, with 2.35 µM (active); and `Cc1c(C(=O)Nc2cccc(C(F)(F)F)c2)cc(-c2ccccc2)n1CCCN1CCOCC1`, with 26.4 µM (active).
As for `CC(=Cc1csc(C)n1)[C@@H]1C[C@H]2O[C@]2(C)CCC[C@H](C)[C@@H](O)[C@@H](C)C(=O)C(C)(C)[C@@H](O)CC(=O)O1`, the viability was 69.9%.
As for `CC(C)(O)C=CC(=O)[C@](C)(O)[C@H]1[C@H](O)C[C@]2(C)[C@@H]3CC=C4[C@@H](C=C(O)C(=O)C4(C)C)[C@]3(C)C(=O)C[C@@]12C`, the Potency was 2.64 µM (active).
On the same count and under the same terms, then `Cc1ccccc1-n1c(Cn2cnc3c(N)ncnc32)nc2cccc(C)c2c1=O`, with 0.526 µM (active); and `N=c1c2c(-c3ccccc3)c(-c3ccccc3)n(Cc3ccccc3)c2ncn1C1CCC(O)CC1` (stereo not given), with 16.6 µM (active).
The same measure, in the same setting: then `Cc1c(C(=O)c2cccc3ccccc23)c2cccc3c2n1[C@H](CN1CCOCC1)CO3`, with 23.5 µM (active); and `COc1ccc(C(=O)c2c(C)n(CCN3CCOCC3)c3cc(I)ccc23)cc1`, with 16.6 µM (active).
For `CCOC(=O)Nc1ccc(NCc2ccc(F)cc2)cc1N`, the viability is 119%.
`C=C[C@@H]1CN2CCC1C[C@H]2[C@H](O)c1ccnc2ccccc12` (stereo not given in full): the Potency is 20.9 µM (active).
`CCN(CC)C(=O)c1ccc(C2=CC3(CCNCC3)Oc3cccc(O)c32)cc1`: the viability is 112%.
Regarding `COc1cc([C@@H]2c3cc4c(cc3[C@@H](O)C3COC(=O)C32)OCO4)cc(OC)c1O` (stereo not given in full), the Potency is 0.0166 µM (active).
For `Cc1nc(-c2ccc(-c3ccc(C(=O)N4CCc5cc6c(cc54)C4(CCN(C)CC4)CO6)cc3)c(C)c2)no1`, the viability was 124%.
In the case of `C[C@@]12OC(=O)[C@]1([C@@H](O)[C@@H]1C=CCCC1)NC(=O)[C@H]2CCCl`, the Potency is 0.105 µM (active).
Same read-out and setting: as for `CCN1CCN(C(=O)Cc2ccc(Nc3ncc(F)c(Nc4ccc(C(=O)Nc5ccccc5Cl)cc4)n3)cc2)CC1`, the figure is 9.35 µM (active); as for `CN(C)[C@@H]1C(=O)C(C(N)=O)=C(O)[C@@]2(O)C(=O)C3=C(O)c4c(O)cccc4[C@@](C)(O)[C@H]3[C@H](O)[C@@H]12`, 14.8 µM (active); as for `C[C@@H]1O[C@@H](O[C@@H]2C=C3CC[C@@H]4[C@@H](CC[C@]5(C)[C@H](c6ccc(=O)oc6)CC[C@@]45O)[C@@]3(C)CC2)[C@H](O)[C@H](O)[C@H]1O`, 0.0235 µM (active).
In the case of `CC(=Cc1csc(C)n1)[C@@H]1C[C@H]2O[C@@H]2CCC[C@H](C)[C@@H](O)[C@@H](C)C(=O)C(C)(C)[C@@H](O)CC(=O)O1`, the viability was 81.4%.
Regarding `COc1ccc2c(c[n+](C)c3c4cc5c(cc4ccc23)OCO5)c1OC`, the Potency was 5.9 µM (active).
For `CC=C(C)C(=O)O[C@H]1C(C)=C2[C@@H]3OC(=O)[C@@](C)(O)[C@@]3(O)[C@@H](OC(=O)CCC)C[C@](C)(OC(C)=O)[C@@H]2[C@@H]1OC(=O)CCCCCCC`, the Potency is 0.105 µM (active).
On the same count and under the same terms, then `O=c1[nH]c2ccc(Cl)cc2c(N[C@@H]2CN3CCC2CC3)c1-c1nc2ccccc2[nH]1`, with 4.69 µM (active); and `Cc1ccccc1-n1c(Cn2ncc3c(N)ncnc32)nc2cccc(C)c2c1=O`, with 5.26 µM (active).
On to `c1cc2c(cc1[C@H]1OC[C@H]3[C@H]1CO[C@H]3c1ccc3c(c1)OCO3)OCO2`, for which the viability was 134%.
As to `C[C@]12Cc3cn[nH]c3C[C@@H]1CC[C@@H]1[C@H]2CC[C@@]2(C)[C@H]1CC[C@]2(C)O`, the Potency is 3.32 µM (active).
